Bioassay records: PubChem BioAssay, National Center for Advancing Translational Sciences (NCATS)
PLK1 PBD block: blocks phosphopeptide binding to human PLK1 polo-box domain. Plk1 PBD binding of FITC phosphopeptide, fluorescence polarization. Potency, µM, for the others: max response, negative = inhibition, most hits filed as inhibitors. AID 720504. P53350. 360,000 compounds, 2.8% hits; further: series mostly up to about 57 µM; nearly all actives have a fitted effect of over 65% in size
Target sequence (P53350 whole entry, looked up, the tested form may be a part): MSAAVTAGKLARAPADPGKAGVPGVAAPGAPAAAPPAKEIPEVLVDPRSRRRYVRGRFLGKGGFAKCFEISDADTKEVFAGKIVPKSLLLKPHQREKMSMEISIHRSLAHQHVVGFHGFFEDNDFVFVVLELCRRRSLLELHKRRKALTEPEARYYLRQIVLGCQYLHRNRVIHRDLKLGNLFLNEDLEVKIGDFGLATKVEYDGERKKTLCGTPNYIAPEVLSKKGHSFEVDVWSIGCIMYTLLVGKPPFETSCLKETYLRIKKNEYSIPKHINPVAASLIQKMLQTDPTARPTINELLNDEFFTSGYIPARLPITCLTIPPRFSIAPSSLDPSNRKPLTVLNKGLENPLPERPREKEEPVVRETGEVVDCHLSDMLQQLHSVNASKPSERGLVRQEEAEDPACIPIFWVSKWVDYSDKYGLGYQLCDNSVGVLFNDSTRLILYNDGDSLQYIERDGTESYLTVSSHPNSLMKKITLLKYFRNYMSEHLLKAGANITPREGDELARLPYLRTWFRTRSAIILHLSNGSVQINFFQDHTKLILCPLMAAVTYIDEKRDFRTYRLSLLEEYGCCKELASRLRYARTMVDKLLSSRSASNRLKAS
VDR inh: blocks the human vitamin D receptor; P11473; VDR-SRC2-3 peptide fluorescence polarization, 2 h; Potency, µM, for the others: max response, negative = inhibition, actives largely listed as inhibitors; 400,000 compounds, 0.93% hits; AID 504847
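After 23 nl compound addition and a short centrifugation, plates sat for 2 hours at ambient temperature; polarization of fluorescence then indicated loss of VDR binding to peptide SRC2-3.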
Tau FP inhib: inhibitors of human tau fibril formation; AID 1468; Potency, µM (doses to about 57.7 µM), without a hit: at the highest dose activity, negative = inhibition, hits mostly inhibitors; K18 P301L tau heparin fibrillization, Alexa594 FP, 6 h; P10636; 280,000 compounds, 0.39% hits; further: nearly all actives have a fitted effect of over 55% in size
Target sequence (P10636 561-689 P618L limits assumed): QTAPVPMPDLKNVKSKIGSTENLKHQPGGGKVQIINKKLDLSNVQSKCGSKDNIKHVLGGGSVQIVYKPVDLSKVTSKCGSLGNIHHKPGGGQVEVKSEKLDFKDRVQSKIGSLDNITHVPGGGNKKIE
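Read-out: fluorescence polarization of Alexa 594-labeled tau (0.24 uM), 555 nm excitation, 632 nm emission. Mixtures held 15 uM unlabeled K18 P301L, compound and 20 uM heparin, pH 7 acetate buffer, incubated 6 hr at 37 C.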
Sfp PPTase inh: blocks B. subtilis Sfp PPTase activity; Biochemical Sfp PPTase activity, qHTS; Potency, µM, for the others: largest response in the series, negative = inhibition, actives largely listed as inhibitors; 310,000 compounds, 3.5% hits; AID 1490;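 further: the enzyme is Sfp with the accession as filed and its product quenches rhodamine fluorescence; 0% = enzyme reaction without inhibitor and -100% = no enzyme wells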
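After 15 min at room temperature with compound, 15 nM Sfp received 5 uM rhodamine-CoA plus 12.5 uM BHQ-2-ybbR (50 mM Hepes pH 7.6, 10 mM MgCl2). Rate came from the fluorescence difference over 30 min, ex 525/em 598 nm.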
Tau fluor cs: counter-screen for tau fibril formation inhibitors. tau K18 P301L Alexa594 fluorescence, heparin fibrillization. Potency, µM (top dose mostly 57.7 µM), without a hit: at the highest dose activity change, negative = decrease. 280,000 compounds, 0.93% hits. AID 1463; further: nearly all actives have a fitted effect of over 55% in size
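Human tau K18 P301L (15 uM unlabeled, 0.24 uM Alexa 594-labeled) in 100 mM sodium acetate pH 7 with 20 uM heparin, 6 hr at 37 C. ThT 30 uM added, 1 hr ambient; Alexa 594 FP and total fluorescence read at 555/632 nm.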
Tau ThT inhib: inhibitors of human tau fibril formation, thioflavin T binding | 270,000 compounds, 2.1% hits | recombinant tau K18 P301L (four-repeat tau fragment), heparin-induced fibrillization, ThT fluorescence | Potency, µM (series often up to 57.4 µM), for the others: top-dose activity, negative = inhibition, usual class: inhibitors; further: nearly all actives have a fitted effect of over 55% in size
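Aggregation was driven by heparin (20 uM final) acting on recombinant tau […] bearing P301L in 100 mM sodium acetate pH 7; fibrils were detected with Thioflavin T.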
Starred values were filed as active, the others as inactive; ? = inconclusive; . = no result given; ! = not active in a repeat; [ ] = dose if it differs, or a comment. The list is not random: actives were taken first. Their share in the collection is about 6%. The call rests on the fitted dose curve; in most records, active means well fitted curve in the direction sought with a large enough effect; inconclusive means small, poorly fitted or top-dose-only effect, or another doubt; inactive means no such curve, though single readings can be large; an effect the other way counts as inactive or inconclusive. Unless noted, on the % scale 0 is the no-effect control and ±100 the full control effect; potency means the concentration at half of the fitted maximal effect.

SMILES	PLK1 PBD block	VDR inh	Tau FP inhib	Sfp PPTase inh	Tau fluor cs	Tau ThT inhib
O=C(c1cccc(F)c1)N1CCC2(CC1)CN(c1ccccc1)C2	.	-11.0%	.	-10.8%	.	.
O=C(O)CCC(=O)Nc1ccc(N2CCCCCC2)cc1	-7.4%	?	-8.1%	22.4µM*	-10.6%	-14.5%
COc1cc(CN2C[C@@H](CO)O[C@@H](n3cnc4c(NC5CCCC5)ncnc43)C2)cc(OC)c1OC	-6.7%	.	.	.	.	.
COc1ccc2[nH]c(O)c(N=NC(=O)Cc3cccs3)c2c1	-13.4%	-1.3%	14.3%	-21.8%	?	15.8µM*
COc1cccc(OCc2nnc(SCC(=O)NCc3ccco3)n2CCc2ccccc2)c1	-19.4%	-5.5%	-0.8%	50.1µM*	0.5%	?
CN(C)c1ccc(CNc2nc(-c3ccco3)nn2C(=O)c2cccc([N+](=O)[O-])c2)cc1	.	11.0%	9.5%	.	12.6µM*[quencher]	?
Cc1ccc(NC(=O)c2sc(=S)n(-c3cc(C)ccc3F)c2N)cc1	11.9µM*	89.1µM*	-4.5%	50.1µM*	-9.9%	-8.5%
CO/N=C(\C(=O)NC1C(=O)N2C(C(=O)OCOC(=O)C(C)(C)C)=C(/C=C\c3scnc3C)CSC12)c1csc(N)n1 (stereo not given)	.	35.5µM*	-13.1%	-65.6%	-12.3%	?
c1ccc(OCCn2c(-c3ccco3)nc3ccccc32)cc1	?	-17.0%	2.9%	50.1µM*	1.8%	-5.8%
COc1cc(-c2cc3nc(NCc4ccco4)ccn3n2)cc(OC)c1OC	-8.1%	.	.	.	.	.
Cc1cc(O)c(C=O)c2c1C(=O)Oc1c(COC(=O)/C=C/C(=O)O)c(O)c(C(=O)O)c(C)c1O2	.	6.31µM*	3.55µM*	-52.1%	-32.7%	8.91µM*
CCN(CC(F)(F)C(F)F)S(=O)(=O)c1ccc(NC(=O)OC)cc1	3.77µM*	?	-0.1%	23.3%	0.3%	7.1%
Cn1c(N)nc2ccccc2c1=O	1.3%	16.1%	0.6%	14.4%	-1.1%	0.1%
Cc1ccc(NC(=O)Cn2c(=O)n(Cc3ccc4c(c3)OCO4)c(=O)c3ccccc32)cc1	.	15.3%	-14.6%	.	-20.7%	10.5%
COc1ccccc1NC(=O)CSc1cn(CC(=O)N2CCCC2)c2ccccc12	.	4.9%	-14.8%	.	-13.3%	?
O=C(NC1CCCC1)C(c1ccncc1)N(Cc1cccs1)C(=O)c1csnn1 (stereo not given)	-21.7%	-14.3%	?	20µM*	?	?
COc1ccc(C(=O)C2CCCN(Cc3c[nH]c4ccccc34)C2)c(OC)c1 (stereo not given)	-7.3%	-2.1%	2.8%	-11.6%	-17.5%	-10.3%
Cc1ccc(NC(=O)CSc2ccc3nnc(-c4cccnc4)n3n2)cc1	-3.8%	2.4%	.	10.5%	.	.
CSc1ccc(/C=C/c2nc3ccccc3n2S(=O)(=O)c2ccc(Br)cc2)cc1	.	-12.4%	?	.	31.6µM*[quencher]	2.5%
CCCn1c(C2CCCN2c2nc(-c3cccc(Br)c3)cs2)nc2ccccc21 (stereo not given)	-4.0%	21.7%	.	-17.0%	.	.
CSc1ccc(CNC(=O)CCn2ccc3cc(S(=O)(=O)N4CCC(C)CC4)ccc32)cc1	.	0.4%	-0.8%	.	-22.4%	3.9%
Cc1cccc(C)c1OCc1nc2ccccc2c(=O)n1/N=C/c1c[nH]c2ccccc12	-2.0%	7.8%	?	37.0%	3.55µM*[quencher]	-4.8%
CCOC(=O)C1(C)CCN1C(=O)/C=C/c1ccccc1 (stereo not given)	3.9%	.	.	.	.	.
Cc1ccc2nc(Cl)c3nnnn3c2c1	15µM*	?	-5.3%	-12.7%	1.0%	?
O=C(Nc1nc(-c2ccccn2)cs1)c1cccc(S(=O)(=O)N2CCOCC2)c1	18.9µM*	?	.	.	.	.
SMILES	PLK1 PBD block	VDR inh	Tau FP inhib	Sfp PPTase inh	Tau fluor cs	Tau ThT inhib
Fc1ccc2nc(Nc3nc4cc5c(cc4s3)OCO5)sc2c1	1.1%	-0.7%	?	-5.7%	3.55µM*[quencher]	?
CC1CCN(C(=O)Cn2cc(SCc3ccccc3)c3ccccc32)CC1	.	-6.1%	7.9%	.	-18.3%	-6.0%
O=C(O)/C=C\C(=O)Nc1ccc(N2CCN(c3cccc(Cl)c3)CC2)cc1	?	-7.6%	-1.1%	-21.8%	-18.3%	?
COc1ccc(/C=N/Nc2cc(C)nc3ccc(Br)cc23)cc1	-2.4%	0.8%	.	56.2µM*	.	.
Cc1nc2c(C#N)c[nH]n2c(=O)c1CCO	9.47µM*	28.2µM*	1.0%	-5.2%	-1.1%	-4.4%
N#Cc1ccccc1NC(=S)NC(=O)c1cccnc1	11.9µM*	-12.0%	.	50.1µM*	.	.
COC(=O)Cc1[nH]n(-c2ccccc2)c(=O)c1C(C)=Nc1ccccc1	-0.3%	-0.9%	-5.5%	9.8%	-7.2%	?
COc1ccc(CNc2oc(-c3cccc4ccccc34)nc2C#N)cc1	-4.4%	13.7%	-6.6%	13.5%	8.91µM*[quencher]	-17.0%
CC1CN(C2CCN(S(=O)(=O)c3ccc4ccccc4c3)CC2)CC(C)O1 (stereo not given)	-10.0%	0.9%	-12.8%	31.6µM*	-10.8%	-9.9%
Nc1ccc(S(=O)(=O)Nc2cnc3ccccc3n2)cc1	-7.3%	2.8%	-8.0%	8.6%	-10.5%	-7.4%
CC(C)OC(=O)Nc1ccc2nc(-c3cscn3)[nH]c2c1	.	6.8%	.	20.2%	.	.
Cc1ccc(C(=O)CSc2nc3cc(S(=O)(=O)N4CCOCC4)ccc3o2)cc1	23.8µM*	-3.7%	?	-15.0%	-27.6%	?
CCCC(=O)Nc1cc(C)c(NC(=O)c2ccccn2)cn1	?	-9.1%	-4.2%	?	-9.7%	-5.6%
CC(C)C(NC(=O)c1cccnc1)C(=O)O (stereo not given)	-3.1%	79.4µM*	7.4%	5.0%	2.2%	2.7%
CC(=O)N(O)CCCCCNC(=O)CCC(=O)N(O)CCCCCNC(=O)CCC(=O)N(O)CCCCCN	?	-8.7%	-4.7%	44.7µM*!	-6.7%	1.2%
O=C(COc1ccc(Br)cc1)N/N=C1/SCC(=O)N1Cc1ccco1	23.8µM*	?	7.5%	-2.1%	7.2%	1.2%
O=C(NCc1cccnc1)c1cc(C2CCCCN2C(=O)CCCc2ccccc2)on1 (stereo not given)	-11.0%	.	.	.	.	.
CC(NC(=O)CSc1ncn[nH]1)c1ccc(Cl)cc1Cl (stereo not given)	-12.2%	6.3%	.	9.9%	.	.
Cc1cc(C)cc(OC(=O)CS(=O)c2ccc(C(F)(F)F)cc2[N+](=O)[O-])c1 (stereo not given)	?	20µM*	?	5.5%	?	12.6µM*
CC1=C(C(=O)Nc2ccccc2C(=O)N2CCN(c3ccccc3)CC2)SCCO1	-0.8%	.	.	.	.	.
N#Cc1c(-c2ccco2)cc(-c2ccccn2)nc1N	-12.7%	6.0%	-6.4%	?	-28.2%	?
COc1ccc(OCCNC(=O)c2ccc3nc(C)c(N(C)Cc4ccc(NC(C)=O)cc4)n3c2)cc1	4.4%	.	.	.	.	.
Cc1cc(C)cc(NC(=O)/C=C/c2ccc([N+](=O)[O-])s2)c1	-21.3%	-7.3%	-7.7%	9.7%	-16.6%	?
